In the antibiotic and cytotoxicity screens of Wong et al. (2023):
The campaign covered roughly 39,000 compounds. About 1,500 (3.8%) were called active. The sample holds actives, similar compounds and a random draw of the others, so the mix is not that of the screen.

What follows are compounds tested on HSkMC (human skeletal muscle cells) (assay: cytotoxicity call (relative viability < 0.9)). Details: 10 µM.
NC(=O)C1CCCN1C(=O)C(Cc1c[nH]cn1)NC(=O)C1CCC(=O)N1 (centres undefined) was tested, and the cytotoxicity call was “inactive”.
For Cn1c(=O)c2c(ncn2CC(O)CO)n(C)c1=O (centres undefined), the cytotoxicity call was “inactive”.
With C[C@@H]1CN([C@H](C)CO)C(=O)c2cc(NS(=O)(=O)c3ccccc3)ccc2O[C@H]1CN(C)Cc1ccc(Oc2ccccc2)cc1 the cytotoxicity call was “inactive”.
In the case of CC1CCC2(C)C(C=O)=CCCC2C1(C)CC1OC(O)C(=O)C12CO2 (centres undefined), the cytotoxicity call is reported as “inactive”.
For COC1=C(OC)C(=O)C(C/C=C(\C)CC/C=C(\C)CC/C=C(\C)CC/C=C(\C)CC/C=C(\C)CC/C=C(\C)CC/C=C(\C)CC/C=C(\C)CC/C=C(\C)CCC=C(C)C)=C(C)C1=O, the cytotoxicity call was “inactive”.
In the case of C[C@@H]1CN([C@@H](C)CO)C(=O)c2cc(NC(=O)Nc3ccc(C(F)(F)F)cc3)ccc2O[C@@H](C)CCCCO[C@@H]1CN(C)S(=O)(=O)c1cn(C)cn1, the cytotoxicity call is reported as “inactive”.
In the case of CC(=O)O[C@H]1CC(C)(C)C[C@H]2[C@]13CO[C@@]21CC[C@H]2[C@@]4(C)CC[C@H](O[C@@H]5OC[C@H](O[C@@H]6O[C@H](CO)[C@@H](O)[C@H](O)[C@H]6O[C@@H]6OC[C@@H](O[C@@H]7O[C@H](CO)[C@@H](O)[C@H](O)[C@H]7O)[C@H](O)[C@H]6O)[C@H](O)[C@H]5O[C@@H]5O[C@H](CO)[C@@H](O)[C@H](O)[C@H]5O)[C@@](C)(CO)[C@@H]4CC[C@@]2(C)[C@]1(C)C[C@H]3O, the cytotoxicity call is reported as “active”.
NC1CCN(C(=O)c2c[nH]c3ccccc23)CC1 was tested, and the cytotoxicity call was “inactive”.
For CCC(=O)N[C@H]1C=C[C@H](CC(=O)OC)O[C@@H]1CO, the cytotoxicity call was “inactive”.
CC[C@@H]1OC(=O)[C@H](C)[C@@H](O[C@H]2C[C@@](C)(OC)[C@@H](O)[C@H](C)O2)[C@H](C)[C@@H](O[C@@H]2O[C@H](C)C[C@H](N(C)C)[C@H]2O)[C@](C)(O)C[C@@H](C)/C(=N\OCOCCOC)[C@H](C)[C@@H](O)[C@]1(C)O was tested, and the cytotoxicity call was “inactive”.
With CN(C)CC(=O)N[C@@H]1CC[C@@H](CC(=O)NCCN2CCCCC2)O[C@H]1CO the cytotoxicity call was “inactive”.
For C[C@H](CO)N1C[C@H](C)[C@@H](CN(C)Cc2ccc(Cl)c(Cl)c2)Oc2ccc(NC(=O)Nc3ccc(F)cc3)cc2CC1=O, the cytotoxicity call was “active”.
C=C(C)C1CCC2(CO)CCC3(C)C(CCC4C5(C)CCC(O)C(C)(C)C5CCC43C)C12 (centres undefined) was tested, and the cytotoxicity call was “active”.
CC(C)NC(=O)Nc1ccc2c(c1)C(=O)N([C@@H](C)CO)C[C@@H](C)[C@@H](CN(C)C(=O)Nc1ccc(C(F)(F)F)cc1)OCCCC[C@@H](C)O2 was tested, and the cytotoxicity call was “inactive”.
CC1(C)CC[C@]2(C(=O)O[C@H]3O[C@@H](CO)[C@@H](O)[C@@H](O)[C@@H]3O)CC[C@]3(C)C(=CC[C@H]4[C@@]5(C)C[C@@H](O)[C@H](O[C@H]6O[C@H](C(=O)O)[C@@H](O)[C@@H](O)[C@@H]6O)C(C)(C)[C@@H]5CC[C@]43C)[C@@H]2C1 was tested, and the cytotoxicity call was “inactive”.
CC[C@@H](C)c1ccc(NC(=O)c2cc3ccccc3o2)cc1 was tested, and the cytotoxicity call was “inactive”.
With NCc1cccc(-c2ccccc2)c1 the cytotoxicity call was “inactive”.
For CN(C)CC#Cc1ccc([C@@H]2[C@H](CO)N3CCCCN(C(=O)CN(C)C)C[C@@H]23)cc1, the cytotoxicity call was “inactive”.
CS(=O)(=O)N1C[C@H]2C[C@@H](F)[C@@H](O)[C@@H]2C1 was tested, and the cytotoxicity call was “inactive”.
For COc1ccc(NC(=O)Nc2ccc3c(c2)C(=O)N([C@@H](C)CO)C[C@H](C)[C@@H](CN(C)Cc2ccc(C(=O)O)cc2)OCCCC[C@@H](C)O3)cc1, the cytotoxicity call was “inactive”.
For O=C(CN1CCOCC1)N[C@H]1CC[C@H](CCNC(=O)C2CCCCC2)O[C@@H]1CO, the cytotoxicity call was “inactive”.
For C[C@H](CO)N1C[C@H](C)[C@H](CN(C)S(=O)(=O)c2cn(C)cn2)Oc2ccc(NS(=O)(=O)c3ccccc3)cc2CC1=O, the cytotoxicity call was “inactive”.
For C[C@@H]1CCCCO[C@H](CN(C)C(=O)Nc2ccc(C(F)(F)F)cc2)[C@H](C)CN([C@H](C)CO)C(=O)c2cc(NS(=O)(=O)c3ccc(Cl)cc3)ccc2O1, the cytotoxicity call was “inactive”.
CC[C@@H](C)[C@H]1O[C@@]2(CC[C@@H]1C)C[C@H]1C[C@@H](CC=C(C)[C@@H](O[C@H]3C[C@@H](OC)[C@@H](O[C@H]4C[C@@H](OC)[C@@H](O)[C@@H](C)O4)[C@@H](C)O3)[C@@H](C)C=CC=C3CO[C@H]4[C@@H](O)C(C)=C[C@@H](C(=O)O1)[C@]34O)O2.CO[C@H]1C[C@@H](O[C@@H]2[C@@H](OC)C[C@@H](O[C@@H]3C(C)=CC[C@@H]4C[C@@H](C[C@@]5(CC[C@@H](C)[C@H](C(C)C)O5)O4)OC(=O)[C@@H]4C=C(C)[C@H](O)[C@@H]5OCC(=CC=C[C@@H]3C)[C@@]45O)O[C@@H]2C)O[C@@H](C)[C@@H]1O was tested, and the cytotoxicity call was “active”.
For Cc1ccc(S(=O)(=O)Nc2ccc3c(c2)C(=O)N([C@H](C)CO)C[C@@H](C)[C@@H](CN(C)Cc2ccc(C(F)(F)F)cc2)OCCCC[C@@H](C)O3)cc1, the cytotoxicity call was “inactive”.
COc1ccc(NC(=O)N(C)C[C@@H]2OCCCC[C@@H](C)Oc3ccc(NS(=O)(=O)c4ccccc4)cc3C(=O)N([C@@H](C)CO)C[C@H]2C)cc1 was tested, and the cytotoxicity call was “inactive”.
In the case of C/C=C(/C)C(=O)O[C@H]1[C@@H](OC(C)=O)[C@@]2(CO)[C@@H](O)C[C@@]3(C)C(=CC[C@H]4[C@@]5(C)CC[C@@H](O[C@H]6O[C@H](C(=O)O)[C@@H](O[C@H]7O[C@@H](CO)[C@@H](O)[C@@H](O)[C@@H]7O)[C@@H](O)[C@@H]6O[C@H]6O[C@@H](CO)[C@@H](O)[C@@H](O)[C@@H]6O)[C@@](C)(CO)[C@@H]5CC[C@]43C)[C@@H]2CC1(C)C, the cytotoxicity call is reported as “active”.
COc1ccc(NC(=O)Nc2ccc3c(c2)CC(=O)N([C@@H](C)CO)C[C@@H](C)[C@@H](CN(C)Cc2ccc(Oc4ccccc4)cc2)O3)cc1 was tested, and the cytotoxicity call was “inactive”.
With C[C@H]1CCCCO[C@@H](CN(C)Cc2ccc(C(F)(F)F)cc2)[C@@H](C)CN([C@@H](C)CO)C(=O)c2cc(N(C)C)ccc2O1 the cytotoxicity call was “inactive”.
